Experimental data from the supplement of paper PMC10338343.
± gives the standard deviation.

Test system: MILI (PIWIL2) piRISC loaded with L1MC piRNA (26 nt);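 note: 1 nM active piRISC with 0.1 nM target library at 33 °C single turnover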
Assay: pre-steady-state target cleavage rate (min^-1); guide: L1MC piRNA 5'p-UAACUAAAUACUAUGCAAGCUGUAGG; higher = faster piRNA-guided slicing of the target
Details: auxiliary factor: 500 nM mouse GTSF1
How it was run: (§1)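 At 33 °C in HEPES–potassium acetate buffer, a transcribed, DNA-blocked target RNA library […] was exposed for 0–8 or 0–960 min to 1 nM active affinity-purified piRISC carrying a single synthetic guide, with or without 500 nM GTSF1 partner protein. Uncleaved targets were sequenced and normalised to depth and to weakly complementary targets. With three trials pooled and k3 capped at 0.0001 min^-1, a burst-and-steady-state fit produced the pre-steady-state cleavage rate.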

Sequence	pre-steady-state target cleavage rate
UCCUGCUACAGCUUGCUAUAGUAUUUAGUUA	0.05 ± 0.017
UCCUGCUACAGCUUGCAUAGUAUUUAGUAA	0.182 ± 0.024
UCCUGGUACAGCUUGCAUAGAAUUUAGUUA	0.229 ± 0.08
UCCUGGAACAGCAUCCAUAGUAUUUAGUUA	0.195 ± 0.045
UCCUGGAUCAGCUUGCUUAGUAUUUAGAAA	0.0821 ± 0.019
UCCUGGAUCAGCUUGGAUAGUAUUUUGUUA	0.117 ± 0.021
UCCUGGAAGAGCUUGCAUAGAAUUUAGUUA	0.0498 ± 0.011
UCCUGCUACAGCUUGCAUAGAAUAUAGUUA	0.0873 ± 0.021
UCCUGGAUCAGCAUGCAUAGUAUUUAGAUA	0.149 ± 0.017
UCCUGCUACAGCUUGCAUAGUAUUAUGUUA	0.231 ± 0.047
UCCUGGAUCACGAUGCAUAGUAUUUAGUAA	0.173 ± 0.016
UCCUGGUACAGCUUGCAUAGUAAUUUGUUA	0.18 ± 0.05
UCCUGCUACAGCUUGCAUAGUAAUUAGUAA	0.133 ± 0.025
UCCUGGUACAGCUUGCUUAGUAUUUAGAUA	0.122 ± 0.024
UCCUCCUACUGCUUGCAUAGUAUUUAGAUA	0.085 ± 0.015
UCCUCCUACAGCUUGCAUAGAAUUUAGAAA	0.0449 ± 0.015
UCCUCCUACAGCUUGCAUAGCAUUUAGUUA	0.0883 ± 0.013
UCCUGGAACACGUUGCAUAGUAUUUAGUAA	0.254 ± 0.036
UCCUGGAUCAGCUUGCUUAGUAUUUACAAA	0.0696 ± 0.019
UCCUCCUACAGCUUGCAUAGUAAAAAGUAA	0.0657 ± 0.019

Sequence	pre-steady-state target cleavage rate
UCCUGGAACAGCUUGCAUAGUAAUUAGAAA	0.0609 ± 0.018
UCCUGGAUGUGCUUGCAUAGUAUUUAGUCUA	0.0182 ± 0.006
UCCUGGAACAGCUUGCAUAGUAUAUAGUAA	0.124 ± 0.022
UCCUGCUACAGCUUGCAUACUAUUUUGUUA	0.0252 ± 0.0096
UCCUCCUACAGCUUGCAUAGUAUUAAGUAA	0.17 ± 0.037
UCCUGGAACAGGUUCCAUAGUAUUUAGUUA	0.202 ± 0.066
UCCUGCUACAGCUUGCAUAGUAUUUGUUA	0.124 ± 0.028
UCCUCCUACACCUUCCAUAGUAUUUAGUUA	0.0308 ± 0.014
UCCUCCUACAGCUUGCAUAUAUUUAGUUA	0.0398 ± 0.0083
UCCUGCUACUGCUUGCAUAGUAUUUAGAAA	0.0315 ± 0.0099
UCCUCCUACAGCUUGGAUAGUAUUUACAAA	0.021 ± 0.0081
UCCUCCUACAGCUUGCAAAGUAUUUAGAUA	0.0875 ± 0.015
UCCUGGUACAGCUUGCAUAGUAUUUUGAUA	0.0966 ± 0.025
UCCUGCUACACCUUGCAUAGUAUUUACUUA	0.102 ± 0.034
UCCUCCUACAGCUUGCACUAGUAUUUAGUUA	0.0877 ± 0.019
UCCUCCUACAGCUUGCAUAGUAUUAUCAAA	0.0973 ± 0.021
UCCUCCUACAGCUUGCAUAGUAUUUAUUA	0.0949 ± 0.023
UCCUGGAUGAGCUUGCUUAGUAUUAAGUUA	0.128 ± 0.021
UCCUGGAUCAGCUUGCAUUGUAUUUAGAAA	0.0362 ± 0.013

Test system: EfPiwi piRISC loaded with L1MC piRNA (26 nt)
Assay: pre-steady-state target cleavage rate (min^-1); auxiliary factor: 500 nM Ephydatia muelleri Gtsf1; guide: L1MC piRNA 5'p-UAACUAAAUACUAUGCAAGCUGUAGG; MIWI and MILI are mouse PIWI proteins and EfPiwi is from a freshwater sponge; tags in brackets are library labels; higher = faster piRNA-guided slicing of the target
Details: not given
How it was run: as §1

Sequence	pre-steady-state target cleavage rate
UCCUGCUACAGCUUGCUAUAGUAUUUAGUUA	0.0075 ± 0.002
UCCUGCUACAGCUUGCAUAGUAUUUAGUAA	0.00553 ± 0.0022
UCCUGGUACAGCUUGCAUAGAAUUUAGUUA	0.00314 ± 0.0023
UCCUGGAACAGCAUCCAUAGUAUUUAGUUA	0.0025 ± 0.0021
UCCUGGAUCAGCUUGCUUAGUAUUUAGAAA	0.00269 ± 0.0022
UCCUGGAUCAGCUUGGAUAGUAUUUUGUUA	0.00346 ± 0.0027
UCCUGGAAGAGCUUGCAUAGAAUUUAGUUA	0.00403 ± 0.0018
UCCUGCUACAGCUUGCAUAGAAUAUAGUUA	0.00332 ± 0.0022
UCCUGGAUCAGCAUGCAUAGUAUUUAGAUA	0.0044 ± 0.0024
UCCUGCUACAGCUUGCAUAGUAUUAUGUUA	0.00406 ± 0.002
UCCUGGAUCACGAUGCAUAGUAUUUAGUAA	0.00397 ± 0.0033
UCCUGGUACAGCUUGCAUAGUAAUUUGUUA	0.00282 ± 0.0025
UCCUGCUACAGCUUGCAUAGUAAUUAGUAA	0.00441 ± 0.0018
UCCUGGUACAGCUUGCUUAGUAUUUAGAUA	0.00305 ± 0.0025
UCCUCCUACUGCUUGCAUAGUAUUUAGAUA	0.0056 ± 0.0026
UCCUCCUACAGCUUGCAUAGAAUUUAGAAA	0.00385 ± 0.0019
UCCUCCUACAGCUUGCAUAGCAUUUAGUUA	0.00463 ± 0.0019
UCCUGGAACACGUUGCAUAGUAUUUAGUAA	0.00365 ± 0.0034
UCCUGGAUCAGCUUGCUUAGUAUUUACAAA	0.00612 ± 0.0047
UCCUCCUACAGCUUGCAUAGUAAAAAGUAA	0.00344 ± 0.0029

Sequence	pre-steady-state target cleavage rate
UCCUGGAACAGCUUGCAUAGUAAUUAGAAA	0.00338 ± 0.0026
UCCUGGAUGUCGAACGUUAGUAUUUUCAAA [g6:g13:cont:t1A]	< 0.0001
UCCUGGAUGUGCUUGCAUAGUAUUUAGUCUA	0.00336 ± 0.0024
UCCUGGAACAGCUUGCAUAGUAUAUAGUAA	0.00251 ± 0.0017
UCCUGCUACAGCUUGCAUACUAUUUUGUUA	0.00432 ± 0.0019
UCCUCCUACAGCUUGCAUAGUAUUAAGUAA	0.00642 ± 0.0035
UCCUGGAACAGGUUCCAUAGUAUUUAGUUA	0.00255 ± 0.0024
UCCUGCUACAGCUUGCAUAGUAUUUGUUA	0.00505 ± 0.002
UCCUCCUACACCUUCCAUAGUAUUUAGUUA	0.00329 ± 0.0018
UCCUCCUACAGCUUGCAUAUAUUUAGUUA	0.00725 ± 0.0034
UCCUGCUACUGCUUGCAUAGUAUUUAGAAA	0.00545 ± 0.0023
UCCUCCUACAGCUUGGAUAGUAUUUACAAA	0.00267 ± 0.0022
UCCUCCUACAGCUUGCAAAGUAUUUAGAUA	0.00419 ± 0.0024
UCCUGGUACAGCUUGCAUAGUAUUUUGAUA	0.00381 ± 0.0026
UCCUGCUACACCUUGCAUAGUAUUUACUUA	0.00306 ± 0.003
UCCUCCUACAGCUUGCACUAGUAUUUAGUUA	0.0137 ± 0.0056
UCCUCCUACAGCUUGCAUAGUAUUAUCAAA	0.00273 ± 0.0027
UCCUCCUACAGCUUGCAUAGUAUUUAUUA	0.00539 ± 0.0031
UCCUGGAUGAGCUUGCUUAGUAUUAAGUUA	0.00314 ± 0.0031
UCCUGGAUCAGCUUGCAUUGUAUUUAGAAA	0.00264 ± 0.0021
